# Source: PubChem BioAssay (National Center for Advancing Translational Sciences (NCATS))
# HCMV inh: inhibitors of human cytomegalovirus | AID 1259415 | HFF cells, HCMV-luciferase reporter, 72 h; active compounds read low | actives 4.5% (n = 410,000) | activity change, negative = inhibition, % at 57.5 µM; in the data active = activity change below about -60%; inconclusive = no clear call, values can overlap the other calls; inactive = above about -39%
#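 Screen run at 2 compound doses on HFFs infected with reporter HCMV, MOI 1 PFU/cell. Luciferase activity from cell lysates at 72 h post infection gave inhibition relative to buffer-only and Salinomycin wells.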
# Marburg entry inh: Marburg virus entry inhibition | Marburg virus pseudotyped entry inhibition, cell reporter | actives 1.8% (n = 300,000) | Potency, µM (highest dose often 37.8 µM), inactives show at the highest dose activity change, negative = inhibition, hits mostly inhibitors | AID 540276; calls by dose curve; tested in HEK293 cells; note: potency is the fitted concentration of half-maximal effect
# HCV inhibitor: HCV inhibition; Huh7.5.1 HCVcc-Cre infection, luciferase reporter, 44 h; Potency, µM (top dose mostly 41.8 µM), for the others: top-dose activity change, negative = inhibition, actives largely listed as inhibitors; actives 3.4% (n = 340,000); note: potency is the fitted concentration of half-maximal effect
#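 Infectious HCVcc-Cre (~0.5 moi) was added to cells just after compound, with cells seeded 4 h earlier at 1,000 per well. Luciferase activity after 44 h culture reported infection; substrate was incubated 15 min at room temperature before reading.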
# Giardia FBPA inh: Giardia lamblia aldolase inhibition; A8B2U2; purified Giardia FBPA; Potency, µM (titrated, usually from 59.6 µM), for the others: top-dose activity, negative = inhibition, actives largely listed as inhibitors; actives 0.71% (n = 290,000); note: potency is the fitted concentration of half-maximal effect; nearly all actives have a fitted effect of over 55% in size
# Target sequence (A8B2U2 whole entry, looked up): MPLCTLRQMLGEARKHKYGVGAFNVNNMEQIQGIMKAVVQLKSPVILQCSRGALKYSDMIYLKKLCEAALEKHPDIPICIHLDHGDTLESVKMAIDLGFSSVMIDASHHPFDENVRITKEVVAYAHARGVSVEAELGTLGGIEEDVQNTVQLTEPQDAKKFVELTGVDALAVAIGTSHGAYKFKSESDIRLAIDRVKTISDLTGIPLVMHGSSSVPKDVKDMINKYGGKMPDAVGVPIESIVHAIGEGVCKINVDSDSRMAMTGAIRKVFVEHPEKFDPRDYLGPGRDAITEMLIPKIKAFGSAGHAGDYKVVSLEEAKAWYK
#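 Giardia FBPA (40 nM reagent) was preincubated 10 min at RT with compound (up to 57.5 uM final), then substrate plus GAPDH/TPI/NAD/arsenate coupling system with diaphorase/resazurin was added; resorufin fluorescence (525/598 nm) was read after 20 min.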
# LASV entry inh: blocks Lassa virus binding to or entry into cells. Lassa virus pseudotype entry inhibition, cell reporter. Potency, µM (doses to about 37.9 µM), inactives show at the top dose activity change, negative = inhibition, usual class: inhibitors. actives 1.2% (n = 300,000). AID 540256; calls by dose curve; tested in HEK293 cells; note: potency is the fitted concentration of half-maximal effect; nearly all actives have a fitted effect of over 50% in size
# FMDV inh: antivirals against foot and mouth disease virus; actives 1.2% (n = 410,000); FMDV antiviral cell-based qHTS; AID 1159524; Potency, µM (series often up to 57.9 µM), inactives show at the top dose activity change, negative = inhibition, usual class: inhibitors; calls by dose curve; tested in HEK293T cells; note: read-out not given here; potency is the fitted concentration of half-maximal effect; nearly all actives have a fitted effect of over 45% in size
# * = called active by the depositor; ? = inconclusive; · = no result given; [ ] = remark or other dose. An excerpt weighted towards active compounds, which were near 8.3% of everything screened. Unless noted, calls come from the whole dose curve; as a rule, active = well fitted curve in the direction sought with a large enough effect; inconclusive = small, poorly fitted or top-dose-only effect, or another doubt; inactive = no such curve, though single readings can be large; an effect the other way counts as inactive or inconclusive. % is set by controls: 0 for no effect and ±100 for the full control effect.
SMILES,HCMV inh,Marburg entry inh,HCV inhibitor,Giardia FBPA inh,LASV entry inh,FMDV inh
Cc1cccc(C(=O)OCc2cc(=O)n3ccsc3n2)c1,12,·,·,·,25%[46.1 µM],-13%
COc1ccc(N2CCN(c3oc(Cc4ccccc4)nc3C#N)CC2)cc1,-34,?,-27%,1%,5.2µM*,?
O=c1oc2ccccc2cc1-c1ccc(O)cc1,70,?,?,-4%,-3%,25%
COc1ccc(S(=O)(=O)Nc2cc(C)c(O)c(S(=O)(=O)c3ccccc3)c2)cc1,-4,?,6%,4%,7%,55%
O=C(/C=C/c1ccccc1)CC(O)(c1ccccc1)C(F)(F)F (stereo not drawn),-102*,?,?,-1%,?,·
CN(C)CCNC(=O)c1csc(Nc2cccc3ccccc23)n1,?,10µM*,-18%,23%,?,6%
CC12C=C(C=Cc3ccc(Br)cc3)C(C)(C1)C(c1ccc(Br)cc1)CC2=O (stereo not drawn),·,-26%[14.2 µM],·,·,11%[14.3 µM],·
COC(=O)C12CC3=CCC4C(=O)N(c5ccccc5)C(=O)C4C3Cc3ccccc3[C@H]1CNC2=O (stereo partly drawn),·,5%[14.2 µM],·,·,·,·
COc1cccc(-c2cc3c(Nc4cccc(F)c4)nccc3[nH]2)c1,23,·,·,·,·,·
O=C(NC(=S)Nc1ccccc1N1CCCCC1)c1ccco1,-71*,0%,?,0%,-10%,22µM*
O=C(c1ccc2ccccc2c1)C1CCCN(C(=O)c2cccnc2)C1 (stereo not drawn),-12,2%,5%,·,-26%,?
Cc1cc(-c2ccccc2)n2ncc(-c3ccccc3)c2n1,-60*,3.7µM*,?,0%,?,-16%
COc1ccc(CCNC(=O)CSc2ccc(-c3ccco3)nn2)cc1OC,-63*,?,0%,-11%,?,4%
COc1ccc(-c2noc([C@@H]3O[C@H](CO)[C@H](O)[C@H](O)[C@H]3O)n2)cc1OC,26,·,·,·,·,-2%
Cc1ccc(C(=O)CSC2=C(C#N)C(c3ccco3)C3=C(CC(C)(C)CC3=O)N2)cc1 (stereo not drawn),-68*,?,?,-13%,?,-29%
NCCC(O)C(=O)NC1C[C@@H](N)[C@H](O[C@@H]2OC(CN)C(O)C(O)C2O)C(O)[C@H]1O[C@H]1OC(CO)C(O)C(N)C1O (stereo partly drawn),·,·,·,12%,·,-9%
O=C1CC(c2nc3ccccc3n2Cc2c(F)cccc2Cl)CN1c1cccc(C(F)(F)F)c1 (stereo not drawn),-34,-2%[46.1 µM],·,·,?,?
CC(C)c1ccc2[nH]c(O)c(N=NC(=S)NCCc3ccccc3)c2c1,?,3%,?,11%,·,-15%
CCOc1cc(/C=N\Nc2ncc(F)c(N3CCOCC3)n2)ccc1Oc1nc(Cl)ncc1F,-73*,?,10µM*,-1%,?,16µM*
Nc1cccc(C#Cc2ccc3c(c2)C(=O)/C(=C/c2ccsc2)O3)c1,4,·,2.5µM*,·,·,32%
COC(=O)c1cc(NC(=S)NCc2ccc(Cl)cc2)cc(C(=O)OC)c1,-76*,-28%,?,-7%,-26%,?
Cc1ccc(C(=O)N2CCn3c(nnc3C(=O)NCC3CC3)C2)cc1F,-9,·,·,·,·,·
CCc1cc(N2CCOCC2)cc2c1[nH]c1ccccc12,5,-3%,7.1µM*,?,2%,-3%
Cc1ccc(C(=O)c2cncc(Br)c2)cc1,-71*,7%,-8%,4%,9%,24%
OCCCNc1cc(-c2ccnc(Nc3cccc(Cl)c3)n2)ccn1,-97*,·,2µM*,-4%,·,?
SMILES,HCMV inh,Marburg entry inh,HCV inhibitor,Giardia FBPA inh,LASV entry inh,FMDV inh
Cc1nc(Nc2ccc(Cl)c(Cl)c2)sc1C(=O)Nc1ccccc1,-89*,?,8.9µM*,-17%,?,-21%
COc1ccc(S(=O)(=O)c2c(O)c(C)cc(NC(=O)c3ccccc3)c2C(C)C)cc1,-63*,-16%[46.1 µM],·,·,-6%[46.1 µM],-2%
Cc1ccccc1Cn1c(=O)n(CCCCC(=O)NCc2ccc3c(c2)OCO3)c(=O)c2ccccc21,-33,?,·,·,-2%[46.1 µM],-27%
COc1ccccc1/C=C/C(=O)NCCC1=CCCCC1,-18,?,-23%,4%,7.9µM*,0%
COc1ccc(NC(=O)CN(C)C(=O)c2cc(S(=O)(=O)N(C)C)ccc2N2CCCC2)cc1,9,-13%,-9%,·,5%,-5%
Cc1c(C(=O)NCc2cccnc2)sc2nc(-c3ccc(F)cc3)cn12,-22,·,11µM*,-1%,·,-7%
Clc1ccc(CSc2nnc(NC3=NCCCCC3)s2)cc1,-67*,-28%,?,-5%,-12%,-26%
O=C1CN=C(c2ccccc2)c2ccccc2N1,27,-2%[46.1 µM],5%,4%,-4%[46.1 µM],-11%
c1ccc(COc2ncnc3c2ncn3CCCNC2CCN(Cc3ccccc3)CC2)cc1,-86*,·,·,·,·,?
CCCCc1ccc(NC(=O)c2ccc3c(c2)CCN3S(=O)(=O)CC)cc1,-64*,1%[46.1 µM],·,·,?,-6%
COC(=O)c1c(SC)nc2ccccc2c1OCc1ccc(C)cc1C,-16,·,·,·,21%[46.1 µM],-20%
CCCCOc1ccc(CNC(=O)c2cc3n(n2)CCCN(Cc2ccc(C)cc2)C3=O)cc1,-38,·,·,·,?,-24%
CCOc1ccccc1C(=O)NCc1ccc2c(c1)CCN2C(=O)c1ccccc1,-78*,·,·,·,?,-28%
c1ccc(-c2nnnc3ccccc23)cc1,-30,-34%,37%,5%,-26%,-1%
Cc1ccc2c(c1)c1c(n2CC(O)CNC(C)(C)C)CCCC1 (stereo not drawn),9,·,?,-20%,·,?
O=C1C=CN(S(=O)(=O)c2ccc(F)cc2)C(c2cccs2)C1 (stereo not drawn),-3,·,·,·,·,·
CC[n+]1c(/C=C2\C=C(C)CC(C)(C)C2)sc2ccccc21,-19,?,6.3µM*,-27%,9.2µM*,?
CCOC(=O)C1(CC2CCCCO2)CCN(Cc2cc3ccccc3[nH]2)CC1 (stereo not drawn),-27,?,?,-2%,10µM*,-23%
Cc1ccc(CNC(=O)C(=O)NCC(c2cccnc2)N2CCN(c3ccccc3F)CC2)cc1 (stereo not drawn),-72*,·,·,·,?,-20%
COc1cccc(-c2cc(C(F)(F)F)nc(NCc3ccc(F)cc3)n2)c1,-17,-14%[46.1 µM],·,·,-9%[46.1 µM],-16%
O=C(CCS(=O)(=O)c1cccc2nonc12)Nc1ccc(F)cc1F,?,·,·,·,26%[46.1 µM],0%
